Among the data in PubChem BioAssay AID1531 (NMMLSC, 2009) are binding response (% of control) values, retold here.

The whole screen tested about 290,000 compounds, of which about 3,300 (1.1%) were called active. Cut-off read from the data, not from the text of the source: active = binding response below about 67% or above about 130%; inconclusive = no clear call, values can overlap the other calls; inactive = in between. Only a selection was taken, and actives are over-represented in it overall.

The target of this experiment is Mitogen-activated protein kinase kinase kinase 2 (Homo sapiens) (UniProt Q9Y2U5). The experiment can be described thus: wildtype MEKK2 PB1-MEK5 interaction, increase or decrease – biochemical, multiplex bead flow cytometry, Alexa488-MEK5, primary screen (AID 1531). Particulars: Alexa488-MEK5 binding to MEKK2 WT, at 10 µM, actives lie on both sides. A general note: Flow cytometry measures light scatter and fluorescence of single cells or particles in a stream.
For `COc1ccc(CNC(=O)C2CCN(S(=O)(=O)N3CCOCC3)CC2)cc1`, the binding response (% of control) was 100% (inactive). Take `Cc1ccc(N(CC(=O)NC2CCCCC2)C(=O)CCCC(=O)Nc2ccccn2)c(C)c1`: the binding response (% of control) was 105% (inactive). Regarding `Cc1ccc(CSCC2Nc3ccc(C(=O)N4CCN(c5ccc(F)cc5)CC4)cc3NC2=O)cc1` (stereo not given), the binding response (% of control) was 94% (inactive). Then `N#CCc1c(C#N)c(N)nc(N2CCCC2)c1C#N`, with 107% (inactive); and `Cc1cccc(C(=O)OC(C)CN2CCN(C)CC2)c1` (stereo not given), with 97% (inactive).

Turning to `O=C(c1ccc(F)cc1)n1c(=S)nc2ccccn21`, the binding response (% of control) was 80% (inactive). Then `CCOc1ccc(N/C=C/C(=O)c2ccccc2)cc1`, with 109% (inactive); and `COc1cccc(C2CC(c3ccccc3)=NN2S(=O)(=O)c2ccccc2)c1OC` (stereo not given), with 20% [inhibitor] (active).

In the case of `CCOc1nnc(C)c2c(C)n(-c3cccc(Cl)c3)nc12`, the binding response (% of control) was 72% [inhibitor] (active).

As to `CCn1cc(C(=O)NCC(=O)NC(C)(C)CO)c(=O)c2cc3c(cc21)OCO3`, the binding response (% of control) was 101% (inactive). Then `O=C(CN1CCN(c2ccccn2)CC1)N1CCc2ccccc21`, with 3% (active).

Consider `CC(C)(C)NC(=O)Cn1cnc([N+](=O)[O-])n1`, for which the binding response (% of control) is 2% [inhibitor] (active).

As to `CCCNC(=O)NCc1ccc(N2CCCC2=O)cc1`, the binding response (% of control) is 98% (inactive). As to `CN(C)CCCNC(=S)N1CCC(c2nc3ccccc3[nH]2)CC1`, the binding response (% of control) was 116% (inactive). Then `COC(=O)CN1C(=O)[C@H]2[C@@H](/C=C/c3ccccc3)N3C(=O)CN(CC4CC4)C(=O)[C@@]3(Cc3ccccc3)[C@H]2C1=O`, with 104% (inactive); and `Cc1cc(C)cc(OCC(=O)NCc2cc(C)nc3ccccc23)c1`, with 103% (inactive). Then `NC(N)=N/N=C/c1ccc(Cl)c([N+](=O)[O-])c1`, with 109% (inactive); and `CCc1cccc(C)c1NS(=O)(=O)c1cc(Br)cnc1N`, with 92% (inactive). Then `Cc1cc(C)cc(N(CC(=O)N2CC=C(c3ccccc3)CC2)S(=O)(=O)c2c(C)noc2C)c1`, with 112% (inactive); and `CN1CCC(CN)(N2CCN(c3ccccc3)CC2)CC1`, with 146% (active). Regarding `COc1cccc(OCC(=O)Nc2ccccc2C(N)=O)c1`, the binding response (% of control) is 115% (inactive). Then `CCc1ccc(S(=O)(=O)Nc2cc3c(cc2N2CCCCC2)n(C)c(=O)c(=O)n3C)cc1`, with 101% (inactive); and `NS(=O)(=O)c1cccc(NC(=O)CN2CCCc3ccccc32)c1`, with 99% (inactive); and `COC(=O)CCCC1=CC2=CC(=O)C(C)(OC(=O)c3cccs3)C(=O)C2=CN1CC1CC1` (stereo not given), with 87% (inactive). Then `CC(=O)c1ccc(S(=O)(=O)N(C)CCCC(=O)N(C)Cc2ccccc2F)cc1`, with 105% (inactive); and `COc1cc(-c2nc(-c3ccncc3)no2)cc(OC)c1OC`, with -3% [inhibitor] (active). Then `COc1ccc(CC(=O)Nc2cc(S(=O)(=O)N3CCCCC3)ccc2N2CCN(C)CC2)cc1`, with 103% (inactive). Regarding `Cc1ccc(S(=O)(=O)N(C)CC(=O)NCCc2c[nH]c3ccccc23)cc1`, the binding response (% of control) is 107% (inactive). Then `O=C(NCCN1CCOCC1)c1ccc2c(c1)N(Cc1ccc(Cl)cc1)CCS2`, with 104% (inactive); and `Cc1ccc(S(=O)(=O)/N=S(\C)C(C)C)cc1` (stereo not given), with 2% [inhibitor] (active); and `Cc1c(C(=O)NC2CCCCC2)oc2ccccc12`, with 108% (inactive). For `CC1(C)S[C@@H]2[C@H](NC(=O)COc3ccccc3)C(=O)N2C1C(=O)OCc1ccccc1` (stereo not given in full), the binding response (% of control) was 93% (inactive). Then `Nc1nc(Nc2ccccc2F)nc(NC2CCCCC2)c1[N+](=O)[O-]`, with 98% (inactive).

Turning to `COc1ccccc1C(=O)NCc1nnc(SC(C)C(=O)Nc2nccs2)n1C` (stereo not given), the binding response (% of control) is 105% (inactive).

Take `c1ccc(CN2CCC(N=C3NN=C(c4ccc5c(c4)OCCO5)CS3)CC2)cc1`: the binding response (% of control) is 154% (active). Then `Cc1ccc(CN(C)CC(=O)Nc2cccc([N+](=O)[O-])c2)o1`, with 83% (inactive); and `COc1cc(C2C3=C(CCCC3=O)OC3=C2C(=O)CCC3)ccc1OCC(=O)Nc1ccccc1`, with 96% (inactive). Regarding `COC(=O)c1c(-c2ccsc2)oc2ccc(-c3cc(OC)c(OC)c(OC)c3)cc12`, the binding response (% of control) is 96% (inactive).

As for `Cc1cc(C)cc(C(=O)NCCN2CCOCC2)c1`, the binding response (% of control) was 109% (inactive). Then `COc1cc(-c2nnc(Cn3cc(C(F)(F)F)ccc3=O)o2)cc(OC)c1OC`, with 3% [inhibitor] (active).

As to `COc1ccc(CCNS(=O)(=O)c2cc3c(cc2C)NC(=O)CO3)cc1OC`, the binding response (% of control) is 98% (inactive).

Take `CCCCNC(=O)CCn1c(=S)[nH]c2cc3c(cc2c1=O)OCO3`: the binding response (% of control) was 99% (inactive). Then `Cn1c(C(=O)N2CCCC(C(=O)NCc3ccccc3)C2)cc2sccc21` (stereo not given), with 102% (inactive); and `CC(C)(C)Oc1ccccc1Nc1nc(NCCO)nc(N2CCCC2)n1`, with 103% (inactive). Then `COc1ccc(CNC(=O)c2nnn(CC(=O)Nc3cc(C)cc(C)c3)c2N)cc1`, with 101% (inactive); and `COc1ccc(-c2[nH]ncc2CN(C)Cc2c(C)n[nH]c2C)c(OC)c1`, with -2% [inhibitor] (active).

`COc1ccccc1N1N=C(c2cccs2)CC1c1ccccc1` (stereo not given): the binding response (% of control) is 93% (inactive).

On to `O=C(/C=C/c1ccc(OCc2c(F)cccc2Cl)cc1)N1CCOCC1`, for which the binding response (% of control) is 74% (inactive).

For the molecule `COc1cc(OC)c2ccc(=O)oc2c1C(CCN1CCN(c2ccccc2)CC1)c1ccc2c(c1)OCO2` (stereo not given), the binding response (% of control) is 110% (inactive). Then `CN1C(=O)/C(=C\c2ccc(-c3ccccc3)o2)SC1=S`, with 14% [inhibitor] (active).

For `O=C(N/N=C/c1cccc(O)c1)c1cc2c(ccc3ccccc32)o1`, the binding response (% of control) was 97% (inactive). Then `CN(CC(=O)Nc1cccc(F)c1)CC(=O)Nc1cccc([N+](=O)[O-])c1`, with 691% (active); and `O=C(NCc1ccccc1)c1onc(CSc2ccncc2)c1C(=O)NCc1ccccc1`, with 104% (inactive). Turning to `O=C(O)C1CCN(c2ccc([N+](=O)[O-])cc2[N+](=O)[O-])CC1`, the binding response (% of control) is 46% [inhibitor] (active).

For `CCc1ccc(NC(=O)Cn2nnc(C(=O)NCc3ccc(OC)cc3)c2N)cc1`, the binding response (% of control) is 104% (inactive). As to `CCCCN(CCCC)CCNC(=O)CN1C(=O)COc2ccc(S(=O)(=O)N3CCOCC3)cc21`, the binding response (% of control) is 103% (inactive). Then `Cc1cc(CN(C)C(=O)c2cc(COc3ccc(C)c(C)c3)on2)n[nH]1`, with 109% (inactive); and `Cc1cccc(C)c1NC(=O)COC(=O)c1ccccc1O`, with 97% (inactive); and `CCC(C)Sc1nc2c(c(=O)[nH]c(=O)n2C)n1CC(O)COc1cccc2ccccc12` (stereo not given), with 107% (inactive). Then `CCN1CCN(CCNC(=O)c2ccc(/C=C3/Sc4ccccc4N(Cc4cccc(C)c4)C3=O)cc2)CC1`, with 220% (active). Then `Cc1ccc2c(c1)C1CN(C)CCC1N2C(=S)Nc1ccc(OC(F)F)cc1` (stereo not given), with 118% (inactive); and `COc1ccc(N(C)S(=O)(=O)c2ccc3c(c2)CC(C)N3C(=O)C2CC2)c(OC)c1` (stereo not given), with 101% (inactive); and `Cc1ccc(OCC(=O)OC(C)CN(C)Cc2ccccc2)cc1` (stereo not given), with 94% (inactive).

Regarding `O=C(Nc1cccc(-c2nc3ccccc3[nH]2)c1)c1ccc(C(=O)Nc2cccc(-c3nc4ccccc4[nH]3)c2)cc1`, the binding response (% of control) is 63% [inhibitor] (active). Then `O=C(Nc1ccccc1Cl)NC1(C(=O)N2CCOCC2)CCCCC1`, with 96% (inactive).

As to `NC(N)=N/N=C/c1ccc(OCc2ccc(Cl)cc2Cl)cc1`, the binding response (% of control) was 213% (active).

On to `O=C(O)CC/C(=C\c1cc2c(cc1Br)OCO2)c1nc2ccccc2s1`, for which the binding response (% of control) is 95% (inactive). As for `Cc1ccc(S(=O)(=O)N(C)C)cc1NC(=O)/C=C/c1cccs1`, the binding response (% of control) is 107% (inactive).

Take `CC1(OC(=O)C2CCCC2)C(=O)C=C2C=C(c3ccc(C#N)cc3)OC=C2C1=O` (stereo not given): the binding response (% of control) is 90% (inactive).

Regarding `CC1CN(C(=O)CCC(=O)NCc2cccnc2)c2ccccc2O1` (stereo not given), the binding response (% of control) was 103% (inactive).

With `C/C(=N\NC(=O)C1(C)CC1(Br)Br)c1ccc(C)cc1C` (stereo not given), the binding response (% of control) was 98% (inactive). For `CCCCCCCCCCCCN1[C@@H](CC(C)=O)c2cc(F)cc(F)c2S1(=O)=O`, the binding response (% of control) was 103% (inactive). Consider `COc1cccc(/C=N/Nc2ncc(C(F)(F)F)cc2Cl)c1O`, for which the binding response (% of control) is 96% (inactive). Then `Cc1ccc(C)c(OCc2cc(C(=O)N3CCN(c4cnccn4)CC3)no2)c1`, with 93% (inactive). Then `CCOC(=O)C[C@H]1c2ccc(C(F)(F)F)cc2S(=O)(=O)N1c1ccccc1`, with 98% (inactive). As to `O=C(Nc1ccccc1)c1ccc2c(c1)OCCCO2`, the binding response (% of control) is 105% (inactive). Then `O=C(OCc1cc2ccccc2[nH]c1=O)c1cccnc1`, with 109% (inactive); and `CCOC(=O)/C=C/c1ccc(C(F)(F)F)cc1S(=O)(=O)NC(C)(C)C`, with 93% (inactive).

As to `Cc1c(C)c2ccc(OCC(=O)N3CCN(c4cccc(Cl)c4)CC3)cc2oc1=O`, the binding response (% of control) is 92% (inactive). As to `C[C@H]1CCC(=O)N([C@H](CSc2ccccc2)Cc2ccccc2)CC1`, the binding response (% of control) was 161% (active). `Cc1cccc(CCNC(=O)Cn2ncc3c([nH]c4ccc(C)cc43)c2=O)c1`: the binding response (% of control) is 96% (inactive). Then `COC(=O)c1ccc(C(=O)OC)c(NC(=S)N2CCN(c3ccc(F)cc3)CC2)c1`, with 98% (inactive); and `Cc1ccc(N(CCC(=O)O)S(=O)(=O)c2cccc(C(F)(F)F)c2)cc1`, with 4% [inhibitor] (active). Then `CS(=O)(=O)N(Cc1nc2sc3c(c2c(=O)[nH]1)CCCC3)C1CCCCC1`, with 99% (inactive); and `CC(C)(C)NCC(O)COc1cccc2[nH]c(=O)[nH]c12` (stereo not given), with 113% (inactive); and `Cc1ccc(-c2ccc(=O)n(CC(=O)NCCCN3CCCCC3)n2)cc1`, with 109% (inactive). For the molecule `CCOc1ccccc1N1C(=O)CC(Sc2nccc(C)n2)C1=O` (stereo not given), the binding response (% of control) is 105% (inactive). Turning to `Cc1cc(C)c(OCC(=O)N(Cc2cccs2)C2CCS(=O)(=O)C2)c(C)c1` (stereo not given), the binding response (% of control) is 101% (inactive). Then `CCC(C(=O)OCCN(CC)CC)c1ccccc1` (stereo not given), with 101% (inactive); and `O=C(Nc1ccc2c(c1)OCO2)c1sc2cc(Cl)ccc2c1Cl`, with 19% (active); and `CS(=O)(=O)N1CCN(C(=O)CSc2ccccc2)CC1`, with 101% (inactive). Then `CC/S(CC1CC1(Cl)Cl)=N\S(=O)(=O)c1ccc(C)cc1` (stereo not given), with 96% (inactive); and `Cc1ccc2c(c1)N(CC(=O)NCCCN1CCCCC1)C(=O)c1cccnc1O2`, with 106% (inactive). As for `COc1ccc(C(=O)NC(=S)N2CCNC(=O)C2CC(=O)OC(C)C)cc1` (stereo not given), the binding response (% of control) is 107% (inactive). Then `Cc1noc(C)c1S(=O)(=O)Nc1ccc(C(=O)O)cc1`, with 100% (inactive).
